# G9a inh-1 – blocks human histone lysine methyltransferase G9a; Q96KQ7; G9a H3K9 monomethylation, AlphaScreen, 2 h; Potency, µM (highest dose often 102 µM), for inactives: top-dose activity, negative = inhibition, most hits filed as inhibitors; 350,000 compounds, 8.8% hits; AID 504332; also: potency is read from the fitted curve at half-maximal effect; % is scaled to controls: 0 for no effect and ±100 for the full control effect; nearly all actives have a fitted effect of over 75% in size
#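 G9a (20 nM) preincubated 15 min RT with compounds, then 500 nM biotinylated H3K9 peptide and 20 uM SAM added; 2 h RT reaction. Monomethyl-H3K9 product detected by AlphaScreen with anti-H3K9me1 antibody, streptavidin donor and anti-rabbit IgG acceptor beads.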
# BAZ2B block – BAZ2B (human) inhibition; Q9UIF8; AlphaScreen BAZ2B-H3K14Ac peptide displacement; Potency, µM (titrated, usually from 114 µM), inactives show top-dose activity change, negative = inhibition, usual class: inhibitors; 360,000 compounds, 4.4% hits; AID 504333; also: potency is read from the fitted curve at half-maximal effect; % is scaled to controls: 0 for no effect and ±100 for the full control effect; nearly all actives have a fitted effect of over 60% in size
#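 AlphaScreen luminescence quantifies BAZ2B engagement of H3K14Ac peptide; the protein and biotinylated peptide are both at 50 nM final, buffer PBS pH 7.4 with 0.01% Tween-20, all steps at room temperature.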
# L3MBTL1 inh – L3MBTL1 (human) inhibition | 230,000 compounds, 0.66% hits | Potency, µM (top dose mostly 57.1 µM), for the others: at the top dose activity, negative = inhibition, usual class: inhibitors | AlphaScreen L3MBTL1–H3K9me1 peptide binding | AID 485360; also: potency is read from the fitted curve at half-maximal effect; % is scaled to controls: 0 for no effect and ±100 for the full control effect; nearly all actives have a fitted effect of over 60% in size
# Target sequence (Q9Y468 whole entry, looked up): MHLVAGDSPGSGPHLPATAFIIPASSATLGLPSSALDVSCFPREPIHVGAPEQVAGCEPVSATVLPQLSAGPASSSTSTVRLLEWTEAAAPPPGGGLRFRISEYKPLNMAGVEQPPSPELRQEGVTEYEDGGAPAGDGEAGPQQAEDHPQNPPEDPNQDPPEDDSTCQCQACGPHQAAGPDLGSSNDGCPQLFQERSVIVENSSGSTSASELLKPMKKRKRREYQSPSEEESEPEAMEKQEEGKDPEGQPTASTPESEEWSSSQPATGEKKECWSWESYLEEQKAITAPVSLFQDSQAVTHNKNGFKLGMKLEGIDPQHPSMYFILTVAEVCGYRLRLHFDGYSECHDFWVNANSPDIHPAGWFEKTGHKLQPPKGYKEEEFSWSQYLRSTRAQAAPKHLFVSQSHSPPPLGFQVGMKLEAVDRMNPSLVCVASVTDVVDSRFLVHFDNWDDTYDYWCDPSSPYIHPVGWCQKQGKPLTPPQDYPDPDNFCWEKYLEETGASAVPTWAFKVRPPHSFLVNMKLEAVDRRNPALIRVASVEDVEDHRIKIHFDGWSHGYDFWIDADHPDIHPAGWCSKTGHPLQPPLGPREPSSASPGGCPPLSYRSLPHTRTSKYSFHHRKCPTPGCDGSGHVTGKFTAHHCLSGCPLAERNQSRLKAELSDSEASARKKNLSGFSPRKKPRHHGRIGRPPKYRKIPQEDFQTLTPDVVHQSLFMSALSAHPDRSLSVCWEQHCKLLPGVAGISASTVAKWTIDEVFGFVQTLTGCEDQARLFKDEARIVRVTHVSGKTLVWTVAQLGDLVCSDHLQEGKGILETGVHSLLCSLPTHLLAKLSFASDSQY
#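 AlphaScreen assay: L3MBTL1 (50 nM final) was preincubated 30 min at room temperature with biotinylated H3(1-15)K9me1 peptide (75 nM final), then 30 min with library compounds; streptavidin donor and nickel chelate acceptor beads (10 ug/mL final) added, 30 min dark.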
# JMJD2A Tudor inh – inhibitors of human JMJD2A Tudor domain | 390,000 compounds, 4.4% hits | Potency, µM (top dose mostly 114 µM), inactives show at the highest dose activity change, negative = inhibition, most hits filed as inhibitors | AlphaScreen JMJD2A-Tudor / H3K4me3 peptide binding | AID 504339; also: potency is read from the fitted curve at half-maximal effect; % is scaled to controls: 0 for no effect and ±100 for the full control effect; nearly all actives have a fitted effect of over 50% in size
# HP1b chromo inh – inhibitors of HP1-beta chromodomain binding to methylated histone tails; AID 540317; 390,000 compounds, 0.56% hits; Potency, µM (highest dose often 114 µM), for inactives: at the highest dose activity change, negative = inhibition, most hits filed as inhibitors; AlphaScreen HP1-beta / biotin-H3K9me3 peptide binding; also: potency is read from the fitted curve at half-maximal effect; nearly all actives have a fitted effect of over 70% in size
#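 AlphaScreen: HP1-beta (50 nM) preformed 30 min with biotin-H3(1-18)K9me3 peptide (50 nM) in PBS pH 7.4, 0.01% Tween-20. Compound added for 30 min at RT, then streptavidin donor/nickel chelate acceptor beads (10 ug/mL) for 30 min.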
# PI5P4K alpha inh – blocks human PI5P4K alpha kinase activity | P48426 | PI5P4Kalpha enzyme, ADP-Glo luminescence, 60 min; active compounds read low | max response, % | 330,000 compounds, 1.2% hits | AID 652105; active = max response of -50% or lower; inconclusive = between -30% and -50%; inactive = -30% or higher; also: value at the top dose of about 77 µM; % is scaled to controls: 0 for no effect and ±100 for the full control effect
#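 Luminescence from ADP-Glo served as readout of PI5P4Kalpha activity in a qHTS format. Reaction: enzyme, substrate, compound, ATP at 5 microM final, 60 min at RT.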
# G9a inh-2 – inhibits human G9a histone lysine methyltransferase, hit confirmation. G9a H3K9 monomethylation, AlphaScreen, 2 h. AID 588344. 370 compounds, 89% hits. shares compounds with JMJD2A Tudor inh. Potency, µM, actives largely listed as inhibitors; also: potency is read from the fitted curve at half-maximal effect; nearly all actives have a fitted effect of over 65% in size
# Numbers without * were called inactive; ? = inconclusive; . = no result given; ! = a repeat was not active; [ ] = another dose, or the depositor's remark. This is a sample that favours compounds with a hit; in the whole collection about 11% have one here. Unless noted, calls follow the shape of the dose curve; as a rule, active = well fitted curve in the direction sought with a large enough effect; inconclusive = small, poorly fitted or top-dose-only effect, or another doubt; inactive = no such curve, though single readings can be large; an effect the other way counts as inactive or inconclusive.
SMILES,G9a inh-1,BAZ2B block,L3MBTL1 inh,JMJD2A Tudor inh,HP1b chromo inh,PI5P4K alpha inh,G9a inh-2
CC(C)CCN(Cc1ccco1)C(=O)c1cc2c(s1)-c1ccccc1OC2,134%[59 µM],107%,.,124%,146%,.,.
CCc1ccccc1NC(=S)N1CCC(NC(=O)c2ccc(OC)cc2)CC1,-5%[0.501 µM],-2%,2%,-1%,21%,-1,.
Cc1nc(NC(=O)/C=C/c2ccco2)sc1C,?,?,?,-33%,-7%,?,.
c1cc(NC2CC2)nc(-c2ccoc2)n1,0%[0.501 µM],.,.,.,.,.,.
COc1ccccc1NC(=O)c1c(NCc2ccc(C)o2)sc2c1CCCCC2,1.3µM*,?,.,45µM*,?,.,3.6*
O=c1[nH]c2cnccc2n1-c1ccccc1,23%[59 µM],8%,5%,-2%,29%,2,.
O=C1CCSC2(C(=O)N(Cc3ccc(F)cc3)c3ccccc32)N1c1cccc(F)c1 (centres undefined),-33%[59 µM],-1%[57.1 µM],.,-19%,11%,.,.
CC(=O)OCC(NC(=O)C(COCc1ccccc1)NC(=O)OC(C)(C)C)C1OC(n2cc(C)c(=O)[nH]c2=O)C(OC(C)=O)C1OC(C)=O (centres undefined),.,.,.,-11%,43%,.,.
CCOc1c(Cl)cc(CNc2ccc(N3CCCC3)cc2)cc1OC,2.8µM*,20µM*,-20%,14µM*,45µM*,-17,6.3*
CCN(CC)c1ccc(NC(=O)c2cnn3c(C(F)F)cc(-c4ccccc4)nc23)cc1,2µM*,2.5µM*,.,8.9µM*,?,.,4.6*
Cc1ccc(NC(=O)CN2C(=O)COc3ccc(S(=O)(=O)N4CCCCC4)cc32)cc1N(C)C,-39%[59 µM],-39%,.,-25%,14%,.,.
CCc1ccc(NCc2cc3ccc(OC)cc3n(CC(=O)Nc3cccc(Cl)c3C)c2=O)cc1,-1%[59 µM],-30%,.,4%,41%,.,.
CCN(CC)c1ccc(NC(=O)COC(=O)c2ccc3ccccc3n2)cc1,?,50µM*,.,?,?,-4,6.3*
Cc1ccc(NC(=O)CSc2nc(=O)n(CCCN(C)C)c3c2CCC3)c(C)c1,-27%,-8%,12%,-8%,13%,-6,.
CC(C)(C)C1=Nn2c(nnc2-c2ccccn2)SC1,?,20µM*,-91%,7.9µM*,?,?,1.8*
CCc1nnc(SCc2cccc(F)c2)c2cc3sc(C)cc3n12,8%[59 µM],2%,.,-2%,20%,.,.
CCOc1ccc(NC(=O)c2c(NCc3cccnc3)sc3c2CCC(C)C3)cc1 (centres undefined),2.2µM*,?,.,16µM*,-1%,.,1.3*
CCN1CCOC(=O)C1CC(=O)Nc1cc(Cl)ccc1C (centres undefined),0.71µM*,-22%,.,-15%,16%,.,6.3*
CN(Cc1ccc(OCC(O)CN(C)Cc2ccccc2)cc1)Cc1nccn1C (centres undefined),-106%[59 µM],?,-12%,-34%,16%,4,.
CCOc1ccc(CCNC(=O)c2cc3c(s2)-c2ccccc2OC3)cc1OCC,-4%[59 µM],6%,.,?,24%,.,.
CCOC(=O)N1CCc2c(sc(NCc3sccc3C)c2C(=O)Nc2cc(OC)ccc2OC)C1,2.8µM*,?,.,11µM*,?,.,5.8*
COc1ccc(-c2nc(CCNC(=O)Cc3ccc(F)cc3)cs2)cc1,13%[59 µM],2%,.,5%,26%[57 µM],.,.
O=C(O)CCc1ccc(-c2cccs2)o1,?,56µM*,.,100µM*,?,.,7.9*
COC(=O)c1c(-c2cccs2)csc1NC(=O)COc1ccccc1,1.8µM*,?,.,-28%,-8%,.,4.1*
COc1ccc(N2CCC(CNC(=O)Nc3ccc(Cl)cc3)C2)cc1 (centres undefined),0.71µM*,-34%,0%,?,?,0,0.5*
SMILES,G9a inh-1,BAZ2B block,L3MBTL1 inh,JMJD2A Tudor inh,HP1b chromo inh,PI5P4K alpha inh,G9a inh-2
COc1ccc([N+](=O)[O-])cc1NC(=O)CC(c1ccccc1)c1ccccc1,4%[59 µM],6%,1%,-11%,25%,2,.
COc1ccc(N2CCC(CNC(=O)Nc3cccc(OC)c3)C2)cc1 (centres undefined),?,32µM*,.,40µM*,16µM*,.,1.6*
CCCn1cnc2cc(NCc3ccc(OC)cc3OC)ccc21,2.8µM*,40µM*,.,?,-21%,.,5.8*
C=C1/C(=C\C=C2/CCC[C@]3(C)C([C@H](C)CCCC(C)(C)O)CC[C@@H]23)C[C@@H](O)C[C@@H]1O (some centres undefined),-3%[59 µM],.,.,.,.,.,.
O=C(NCc1ccccc1F)Nc1nnc([C@H]2C[C@H](O)[C@@H](CO)O2)s1,.,.,.,.,.,-6,.
Cc1ccc(C)c(-n2nnc(-c3nc(-c4ccc(Cl)cc4)no3)c2N)c1,-1%[59 µM],-32%,.,-7%,18%,.,.
O=C(COc1ccccc1)Nc1nnc(S(=O)(=O)Nc2ccccc2)s1,?,1.4µM*!,3%,?,46%,-14,?
CCN(CC)c1ccc(NC(=O)Nc2ccc(C(C)=O)cc2)cc1,1.4µM*,-26%,-1%,-32%[57.1 µM],-7%,-10,0.32*
CCN(CC)c1ccc(NC(=O)c2cncc(Br)c2)cc1,?,35µM*,-13%,50µM*,?,-3,3.5*
CCN(CC)c1ccc(NC(=O)CN2CCN(S(=O)(=O)c3cc(Cl)ccc3OC)CC2)cc1,8.9µM*,50µM*!,.,40µM*,?,.,4*
CCOC(=O)N1CCc2c(sc(NCc3ccc(OC)c(Br)c3)c2C(=O)Nc2cc(OC)ccc2OC)C1,1.6µM*,-31%,.,?,?,.,1.8*
CCCn1c(=N)c(C(=O)NC2CCCCC2)cc2c(=O)n3cc(C)ccc3nc21,-32%[59 µM],0%,.,-1%,23%,.,.
CC(C)NC(=O)CN1C(=O)c2cccnc2Sc2ccccc21,24%[59 µM],-17%,.,-8%,20%,.,.
COc1ccc(Cn2c(=O)c3cccnc3n(CC(=O)Nc3ccc(C)c(F)c3)c2=O)cc1,-12%[59 µM],-2%,.,-6%,17%,.,.
CCC(c1nnnn1Cc1ccccc1)N(Cc1ccccc1)Cc1cc2cc(C)ccc2[nH]c1=O (centres undefined),.,.,.,-11%[57.1 µM],-3%[57 µM],.,.
COc1ccc(Br)cc1/C=N/NC(=O)C[n+]1ccccc1,-13%,-15%,.,-9%,34%,3,.
CC(C)COC(=O)N1CCCC1C(=O)Nc1nccs1 (centres undefined),?,-35%,.,-14%,-2%,2,13*
CC(=O)c1sc(-c2ccc(Cl)cc2)nc1C,2%,-6%,1%[11.4 µM],11%,66%,1,.
CCN(CC)c1ccc(NC(=O)COC(=O)c2cccs2)cc1,1.3µM*,45µM*,.,?,-8%,.,2.2*

# Screens (PubChem BioAssay)
